Test results as given in PubChem BioAssay AID720690 (Broad Institute, 2013).
Measured potencies and affinities stand elsewhere. Calls of active or inactive are those of the source.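 Rule for the calls: active = every repeat run showing a signal drop whose fitted half-maximal concentration is at most twice the top tested concentration; inconclusive = repeat runs disagree, or flat partial drop, or poor fit; inactive = the rest.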

assay: HEK293T cytotoxicity, dose response, cytotoxicity control for miR-122 modulator project, cell-based, activator set, cherry-pick (AID 720690); conditions: HEK293T viability, CellTiter-Glo luminescence, 48 h; series mostly up to 26 µM; activity change, negative = cytotoxicity: at the top concentration;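 note: 0% = neutral control wells and -100% = MG132 cytotoxic control wells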

Row | Structure (SMILES) | activity change, negative = cytotoxicity
1 | Cc1noc(C)c1NC(=O)Nc1ccc2c(c1)C(=O)N(C)[C@@H]1CC[C@H](CC(=O)N[C@H]3CCN(Cc4ccccc4)C3)O[C@H]1CO2 | 11% (inactive)
2 | Cc1ccc(S(=O)(=O)NCCCNS(C)(=O)=O)cc1 | 7.67% (inactive)
3 | CN(C(=O)c1ccccc1Cl)C1CCCCC1 | -4.24% (inactive)
4 | CN(C)CCCN(C(=O)CCc1ccccc1)c1nc2ccc(Br)cc2s1 | -3.38% (inactive)
5 | CN(C)CCNC(=O)C1CC(=O)N(c2ccc(F)c(Cl)c2)C1 (stereo not drawn) | -5.76% (inactive)
6 | CCNC(=O)C[C@@H]1CC[C@H]2[C@@H](COc3ccc(NC(=O)c4ccc(C(F)(F)F)cc4)cc3C(=O)N2C)O1 | -6.62% [at 23.5 µM] (inactive)
7 | CCNC(=O)Nc1ccc2c(c1)C(=O)N(C)[C@H]1CC[C@H](CC(=O)NCc3ccccc3F)O[C@H]1CO2 | -5.41% (inactive)
8 | C/C=C/c1ccc([C@H]2[C@@H](CO)N(Cc3ccccn3)[C@@H]2CNC(=O)CC)cc1 | 4.6% [at 23.5 µM] (inactive)
9 | O=C(NC[C@H]1[C@H](c2ccccc2)[C@H](CO)N1CC1CCCC1)c1ccncc1 | 2.8% [at 23.5 µM] (inactive)
10 | C[C@@H]1CN([C@@H](C)CO)S(=O)(=O)c2ccc(C3=CCCCC3)cc2O[C@@H]1CN(C)C(=O)Nc1ccc2c(c1)OCO2 | -10.2% (inactive)
11 | C/C=C/c1ccc2c(c1)O[C@H](CN(C)C(=O)NCCC)[C@H](C)CN([C@@H](C)CO)S2(=O)=O | 1.6% (inactive)
12 | C/C=C/c1ccc2c(c1)O[C@H](CN(C)C(=O)c1cnccn1)[C@H](C)CN([C@H](C)CO)S2(=O)=O | 8.36% (inactive)
13 | CNC(=O)C[C@@H]1CC[C@@H]2[C@@H](COc3ccc(NC(=O)c4cccc(OC)c4)cc3C(=O)N2C)O1 | 16.2% (inactive)
14 | COCC(=O)N1[C@@H](CO)[C@@H]2c3ccccc3N(C(=O)c3cccnc3)C[C@@H]21 | -15.7% (inactive)
15 | CNC(=O)C[C@@H]1CC[C@H]2[C@@H](COc3ccc(NC(=O)NC(C)C)cc3C(=O)N2C)O1 | -0.66% [at 23.5 µM] (inactive)
16 | CO[C@@H]1CN(C)C(=O)c2cc(NC(=O)c3cccc(Oc4ccccc4)c3)ccc2OC[C@H](C)NC[C@@H]1C | -5.67% (inactive)
17 | COc1cccc(-c2nn(-c3ccccc3)cc2CO)c1 | -5.48% (inactive)
18 | CC(C)C#Cc1ccc2c(c1)O[C@H](CN(C)C(=O)c1ccncc1)[C@H](C)CN([C@H](C)CO)S2(=O)=O | 1.9% (inactive)
19 | CN(Cc1ccccc1)C(=O)COC(=O)c1ccccc1Nc1ccccc1 | -0.674% (inactive)
20 | CC(C)Oc1ccc(C(CCN)C2CCCCC2)cc1 (stereo not drawn) | -85.3% (inactive)
21 | CN1C(=O)c2cc(NC(=O)C3CC3)ccc2OC[C@@H]2O[C@H](CC(=O)NC3CCC3)CC[C@H]21 | -3.55% [at 23.5 µM] (inactive)
22 | Cc1cc(C)nc(NS(=O)(=O)c2ccc(NC(=S)NC(=O)C3CCCC3)cc2)n1 | -1.38% (inactive)
23 | COCCNC(=O)C[C@@H]1CC[C@@H]2[C@H](COc3ccc(NS(=O)(=O)c4ccc(Cl)cc4)cc3C(=O)N2C)O1 | -19.3% (inactive)
24 | CC(C)C(=O)Nc1ccc2c(c1)C(=O)N(C)[C@@H]1CC[C@@H](CC(=O)N[C@H](C)c3ccccc3)O[C@@H]1CO2 | -3.75% [at 23.5 µM] (inactive)
25 | CNC(=O)C[C@H]1CC[C@@H]2[C@H](COc3ccc(NS(=O)(=O)c4ccc(F)cc4)cc3C(=O)N2C)O1 | 3.09% (inactive)
26 | Cc1cc(C(=O)Nc2ccc3c(c2)C(=O)N(C)[C@@H]2CC[C@H](CC(=O)N[C@@H](C)c4ccccc4)O[C@H]2CO3)no1 | 7.69% (inactive)
27 | CN1C(=O)c2cc(NS(=O)(=O)c3cccc(F)c3)ccc2OC[C@@H]2O[C@@H](CC(=O)O)CC[C@@H]21 | 10.7% [at 23.5 µM] (inactive)
28 | Cc1oc(-c2ccc(Cl)cc2)nc1CN1CCCC(C(=O)NCc2ccco2)C1 (stereo not drawn) | -7.14% (inactive)
